Measured values from PubChem BioAssay (NCATS).
Results filed as inconclusive are left out. Calls of active or inactive are those of the source. Calls come from the whole dose curve; as a rule, active = well fitted curve in the direction sought with a large enough effect; inconclusive = small, poorly fitted or top-dose-only effect, or another doubt; inactive = no such curve, though single readings can be large; an effect the other way counts as inactive or inconclusive.

What was measured:
NIH3T3 = test: qHTS assay to identify novel small-molecules to repurpose for Merkel cell carcinoma treatment (AID 1296009); details: MCC and control cell lines, CellTiter-Glo viability, 72 h; at 44.8 µM (top of the series) unless noted; note: nearly all actives have a fitted effect of over 60% in size
Method in brief: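 Cells were incubated with compound for 72 hr at 37 degree celsius before CellTiter-Glo addition. Luminescence was normalized with no-cell wells as full cytotoxicity and DMSO as baseline.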

C33A = test: Primary qHTS to identify gynecologic anti-cancer compounds using libraries of approved drugs and bioactive compounds (AID 1345084); details: Gynecologic cancer cell panel viability, ATPlite luminescence, 48 h; series mostly up to 57.5 µM; note: nearly all actives have a fitted effect of over 55% in size
Method in brief: (§1)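 Cells, 1,000 per well, plated 16 h, then exposed 48 h at 37 C to compounds. Viability by ATPlite luminescence after 15 min at room temperature.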

CAOV3 = test: as above; details: Gynecologic cancer cell panel viability, ATPlite luminescence, 48 h; series mostly up to 57.5 µM
Method in brief: as §1

CASKI = test: as above; details: Gynecologic cancer cell panel viability, ATPlite luminescence, 48 h; series mostly up to 57.5 µM
Method in brief: as §1

Es-2 = test: as above; details: Gynecologic cancer cell panel viability, ATPlite luminescence, 48 h; series mostly up to 57.5 µM
Method in brief: as §1

HeLa = test: as above; details: Gynecologic cancer cell panel viability, ATPlite luminescence, 48 h; series mostly up to 57.5 µM
Method in brief: as §1

Hek293T = test: as above; details: Gynecologic cancer cell panel viability, ATPlite luminescence, 48 h, control line for the selectivity index; series mostly up to 57.5 µM
Method in brief: as §1

JEG-3 = test: as above; details: Gynecologic cancer cell panel viability, ATPlite luminescence, 48 h; series mostly up to 57.5 µM
Method in brief: as §1

OV90 = test: as above; details: Gynecologic cancer cell panel viability, ATPlite luminescence, 48 h; series mostly up to 57.5 µM
Method in brief: as §1

PA-1 = test: as above; details: Gynecologic cancer cell panel viability, ATPlite luminescence, 48 h; series mostly up to 57.5 µM
Method in brief: as §1

SKOV3 = test: as above; details: Gynecologic cancer cell panel viability, ATPlite luminescence, 48 h; series mostly up to 57.5 µM
Method in brief: as §1

Tov-21-G = test: as above; details: Gynecologic cancer cell panel viability, ATPlite luminescence, 48 h; series mostly up to 57.5 µM
Method in brief: as §1

Tov112D = test: as above; details: Gynecologic cancer cell panel viability, ATPlite luminescence, 48 h; series mostly up to 57.5 µM
Method in brief: as §1

Measured: Potency

C[C@@H]1O[C@@H](O[C@H]2[C@@H]3C=CO[C@@H](O[C@@H]4O[C@H](CO)[C@@H](O)[C@H](O)[C@H]4O)[C@@H]3[C@@]3(CO)O[C@@H]23)[C@H](OC(=O)/C=C/c2ccc(O)cc2)[C@H](O)[C@H]1O
inactive: NIH3T3 inactive [at 17.4 µM] | C33A | CAOV3 | CASKI | Es-2 | HeLa | Hek293T | JEG-3 | OV90 | PA-1 | SKOV3 | Tov-21-G | Tov112D

CC(=O)c1ccc(O[C@@H]2OC[C@@H](O)[C@H](O)[C@H]2O[C@]2(CO)O[C@H](CO)[C@@H](O)[C@@H]2O)c(O)c1
inactive: NIH3T3 inactive [at 17.4 µM] | C33A | CAOV3 | CASKI | Es-2 | HeLa | Hek293T | JEG-3 | OV90 | PA-1 | SKOV3 | Tov-21-G | Tov112D

C=C1C(OC(C)=O)CCC2(C)CC3(O)OC(=O)C(C)=C3CC12 (centres undefined)
inactive: all assays above

Cc1cn2cc(CC(=O)N3CCC4(CC3)CN(Cc3ccc(-n5nccn5)cc3Cl)C4)nc2s1
inactive: all assays above

CC(=O)OC1C(C)C2C(OC3OC(CO)C(O)C(O)C3O)OC=C(C(=O)O)C2C1OC(=O)c1ccccc1 (centres undefined)
inactive: NIH3T3 inactive [at 17.4 µM] | C33A | CAOV3 | CASKI | Es-2 | HeLa | Hek293T | JEG-3 | OV90 | PA-1 | SKOV3 | Tov-21-G | Tov112D

CN1C(=O)N(c2cc(Cl)cc(Cl)c2)C(=O)[C@@]1(C)Cc1ccc(Br)cc1
inactive: all assays above

C/C=C/C=C/C(O)=C1/C(=O)[C@]2(C)C3/C(=C(O)/C=C/C=C/C)C(=O)C4(C)C1[C@]1(C)O[C@@]4(O)[C@@]3(C)O[C@@]12O
inactive: NIH3T3 inactive [at 17.4 µM] | C33A | CAOV3 | CASKI | Es-2 | HeLa | Hek293T | JEG-3 | OV90 | PA-1 | SKOV3 | Tov-21-G | Tov112D

C=C1C(O)CC2C(C(=O)O)=COC(O[C@@H]3O[C@H](COC(=O)c4ccc(O)cc4)[C@@H](O)[C@H](O)[C@H]3O)C12 (some centres undefined)
inactive: NIH3T3 inactive [at 17.4 µM] | C33A | CAOV3 | CASKI | Es-2 | HeLa | Hek293T | JEG-3 | OV90 | PA-1 | SKOV3 | Tov-21-G | Tov112D

COC(=O)c1ccc(OC)cc1O[C@@H]1O[C@H](CO[C@@H]2OC[C@@H](O)[C@H](O)[C@H]2O)[C@@H](O)[C@H](O)[C@H]1O
inactive: NIH3T3 inactive [at 17.4 µM] | C33A | CAOV3 | CASKI | Es-2 | HeLa | Hek293T | JEG-3 | OV90 | PA-1 | SKOV3 | Tov-21-G | Tov112D

O=C(O)CC1CCC(c2ccc(NC(=O)c3nnc(Nc4ccc(F)c(F)c4)o3)cc2)CC1 (centres undefined)
inactive: all assays above

CO[C@@H]1[C@]2(O)C(=O)N3/C=C\C(C)(C)c4[nH]c5ccccc5c4/C=C\3C(=O)N2[C@]23[C@H](CO)C(C)(C)N2c2ccccc2[C@]13O
inactive: NIH3T3 inactive [at 17.4 µM] | C33A | CAOV3 | CASKI | Es-2 | HeLa | Hek293T | JEG-3 | OV90 | PA-1 | SKOV3 | Tov-21-G | Tov112D

CCNC(=O)OC1CCN(c2nncc3cc(OC)c(OC)cc23)CC1
inactive: all assays above

CC1=C(CO)C2(C)CCCC(C)(C)C2C(O)C1O (centres undefined)
inactive: all assays above
